USP1-UAF1 inh: Inhibitors of USP1/UAF1: Primary Screen; Ubiquitin carboxyl-terminal hydrolase 1 (Homo sapiens), O94782; recombinant USP1/UAF1, Ub-Rhodamine cleavage fluorescence; Potency, µM (top dose mostly 57.1 µM), usual class: inhibitors; 390,000 compounds, 0.23% hits; further: nearly all actives have a fitted effect of over 60% in size
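USP1/UAF1 complex (1 nM) preincubated 15 min at room temperature with compound, then Ub-Rho substrate (150 nM final) added. Kinetic fluorescence at 480/540 nm over 6 reads at 60 s intervals; 50 mM HEPES pH 7.8, 0.5 mM EDTA, 0.1 mg/ml BSA, 1 mM TCEP, 0.01% Tween-20.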
PLK1 PBD block: qHTS for Inhibitors of PLK1-PDB (polo-like kinase 1 - polo-box domain): Primary Screen. Serine/threonine-protein kinase PLK1 (Homo sapiens), P53350. Plk1 PBD binding of FITC phosphopeptide, fluorescence polarization. Potency, µM, actives largely listed as inhibitors. 360,000 compounds, 2.8% hits; further: series mostly up to about 57 µM; nearly all actives have a fitted effect of over 65% in size
Target sequence (P53350 whole entry, looked up, the tested form may be a part): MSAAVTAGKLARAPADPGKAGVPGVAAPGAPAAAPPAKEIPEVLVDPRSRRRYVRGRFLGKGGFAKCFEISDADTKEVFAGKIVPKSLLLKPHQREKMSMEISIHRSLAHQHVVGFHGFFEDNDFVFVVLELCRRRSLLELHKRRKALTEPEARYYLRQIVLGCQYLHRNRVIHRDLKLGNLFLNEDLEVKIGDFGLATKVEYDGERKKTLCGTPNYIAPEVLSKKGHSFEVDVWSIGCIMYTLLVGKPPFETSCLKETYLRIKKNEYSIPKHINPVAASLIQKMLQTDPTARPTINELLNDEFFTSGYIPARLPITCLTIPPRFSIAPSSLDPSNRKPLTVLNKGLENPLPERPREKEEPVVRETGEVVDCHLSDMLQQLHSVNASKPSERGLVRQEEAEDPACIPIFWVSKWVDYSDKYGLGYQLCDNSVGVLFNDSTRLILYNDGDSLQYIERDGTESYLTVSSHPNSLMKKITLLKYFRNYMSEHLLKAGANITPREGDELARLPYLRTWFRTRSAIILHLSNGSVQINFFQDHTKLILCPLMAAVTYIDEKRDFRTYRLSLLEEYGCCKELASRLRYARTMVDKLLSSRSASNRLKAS
PI5P4K alpha inh: qHTS for Inhibitors of phosphatidylinositol 5-phosphate 4-kinase (PI5P4K); Phosphatidylinositol 5-phosphate 4-kinase type-2 alpha (Homo sapiens), P48426; PI5P4Kalpha enzyme, ADP-Glo luminescence, 60 min; stronger effect = lower value; max response, %; 330,000 compounds, 1.2% hits; active means max response of -50% or lower; inconclusive means between -30% and -50%; inactive means -30% or higher; further: value at the top dose of about 77 µM
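PI5P4Kalpha ADP-Glo assay; 5 microM ATP final; 60 min RT reaction; HEPES pH 7.4/EGTA/CHAPS, 5% DMSO; controls lacking substrate or enzyme; luminescent end-point.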
USP2a inh: qHTS Assay for Inhibitors of Ubiquitin-specific Protease USP2a Using CHOP2 as the Reporter; USP2 core, Ub-CHOP2 coupled fluorogenic reporter, 485/531; 330,000 compounds, 0.01% hits; Potency, µM (top dose mostly 38.3 µM), usual class: inhibitors
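USP2 core (10nM final) preincubated 30min RT with compound in 20mM Tris-HCl pH 8.0, 2mM CaCl2, 2mM beta-mercaptoethanol, 0.05% CHAPS; 25nM Ub-CHOP2 plus 25nM reporter substrate added, fluorescence (Ex485/Em531) read after 60min.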
WRN helicase inh: qHTS for Inhibitors of WRN Helicase; Bifunctional 3'-5' exonuclease/ATP-dependent helicase WRN (Homo sapiens), Q14191; WRN helicase unwinding, fluorescent forked duplex, kinetic; Potency, µM (highest dose often 114 µM), actives largely listed as inhibitors; 360,000 compounds, 0.46% hits; further: nearly all actives have a fitted effect of over 55% in size
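WRN at 20 nM final preincubated with compound 15 min at room temperature; reaction started with 100 nM fluorophore/quencher forked duplex oligonucleotide and 2 mM ATP final. Unwinding followed kinetically by red fluorescence (ex 525, em 598 nm).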
A number is an active result; – = inactive; ? = inconclusive; · = no result given. Hits are enriched below; roughly 3.3% of the tested compounds scored in any of these assays. Unless noted, the call rests on the fitted dose curve; in most records, active means well fitted curve in the direction sought with a large enough effect; inconclusive means small, poorly fitted or top-dose-only effect, or another doubt; inactive means no such curve, though single readings can be large; an effect the other way counts as inactive or inconclusive.

SMILES | USP1-UAF1 inh | PLK1 PBD block | PI5P4K alpha inh | USP2a inh | WRN helicase inh
Clc1ccc(-c2cc3ccccc3nc2N2CCOCC2)cc1 | – | 15µM | – | – | –
CCc1ccccc1NC(=O)CN(C)Cc1c(O)ccc2ccccc12 | – | 12µM | – | – | ?
Cc1oc2ccc(OCc3cccc(Cl)c3)cc2c1C(=O)O | – | – | ? | – | –
COCC(=O)Nc1ccc(N2CCCC2)c(S(=O)(=O)Nc2ccccc2OC)c1 | – | – | – | – | –
Cc1ccc(Nc2ccc(NCc3ccccc3)nn2)cc1C | – | – | – | – | –
COc1ccc(N=C2NC(=O)/C(=C/C=C/c3ccccc3)S2)cc1 | – | – | – | – | –
CN(Cc1ccccc1)c1nc(-c2cccc([N+](=O)[O-])c2)nc2ccccc12 | – | 27µM | – | – | –
COc1cc(Cl)c(NS(=O)(=O)c2c(C(=O)N3CCCC3)c(C)n(C)c2C)c(OC)c1 | – | 27µM | – | – | –
Cc1ccc2cc(CN(CC3CCCO3)C(=S)NCc3ccco3)c(=O)[nH]c2c1C (stereo unspecified) | – | 15µM | – | – | –
O=c1[nH]n2c(=O)c3c([nH]c2c1N=Nc1cccc(Cl)c1)CCC3 | – | ? | -57.7 | – | ?
O=C(Cc1ccc(NC(=O)N2CCCCc3ccccc32)cc1)Nc1ccccc1Br | – | · | · | · | ·
Nc1nc(SCC(=O)N2CCOCC2)[nH]c(=O)c1-c1ccccc1 | – | – | – | – | –
CCCCN1C(=O)/C(=C/C=C2\Oc3ccccc3N2CC)SC1=S | ? | – | – | – | 50.1µM
O=C1CCCC2=C1C(c1ccncc1)n1c(nc3ccccc31)N2 (stereo unspecified) | – | 27µM | – | – | –
CCOc1ccc(C2C(C#N)=C(N)SC(N)=C2C#N)cc1OC | · | · | · | – | ·
Cc1cc(NC(=O)C2CCCN(S(=O)(=O)c3cn(C)cn3)C2)ccc1Br (stereo unspecified) | – | · | · | · | ·
COc1cc(/C=C2\C(=O)ON=C2c2ccccc2)cc(Cl)c1O | – | ? | -66.8 | – | ?
O=C1CSc2ccc(C(=O)N3CCCCC3)cc2N1 | – | 15µM | – | · | –
Cc1sc(NC(=O)c2ccccc2)c(C(=O)c2ccccc2)c1C | – | 6.7µM | – | – | ?
O=C(c1ccccc1)N1CCN(Cc2cccc(Oc3ccccc3)c2)CC1 | – | 24µM | – | – | –
CCN(CC)S(=O)(=O)c1ccc(C(=O)OCC(=O)NCc2ccco2)cc1 | – | – | – | – | –
Cc1ccc(CNS(=O)(=O)c2c(C)[nH]c(C)c2C(=O)N2CCCCC2)cc1 | – | – | – | – | –
CC(=O)Nc1cc(OC(C)=O)c2nonc2c1OC(C)=O | 3.98µM | ? | · | – | –
O=[N+]([O-])c1cnc(Sc2ccncn2)s1 | – | 0.67µM | – | – | –
CCCOC(=O)CSc1ncnc2sc3c(c12)CCC(C)C3 (stereo unspecified) | – | · | · | · | ·
SMILES | USP1-UAF1 inh | PLK1 PBD block | PI5P4K alpha inh | USP2a inh | WRN helicase inh
COCCCNS(=O)(=O)c1ccc(N2CCCCS2(=O)=O)cc1 | – | · | · | · | ·
CCc1ccccc1NC(=O)Cn1nnc(-c2nc(-c3ccncc3)no2)c1N | – | · | · | · | ·
Cc1cccc(-c2nc3ccccc3n3c(-c4ccccc4)c4c(=O)n(C)c(=O)n(C)c4c23)c1 | – | · | · | · | ·
O=S(=O)(Nn1cnnc1)c1ccccc1 | – | – | – | – | –
CCN1C(C(=O)c2ccccc2)=C(OC(=O)COc2ccc(C)cc2)c2ccccc2S1(=O)=O | – | · | · | · | ·
COc1cc(C(=S)N(C)C)ccc1O | – | 9.47µM | – | – | –
COc1cc(OC)cc(N2CC(C)(C)C2=O)c1 | – | 21µM | – | – | –
O=C(O)C1CN(c2ncccc2[N+](=O)[O-])C1 | – | 13.4µM | ? | – | –
Cc1ccc(-c2nc3[nH]c(=O)cc(NC(=O)C(C)C)n3n2)cc1 | – | 27µM | – | – | –
CCCn1c(SCC(=O)N2c3ccc(F)cc3CCC2C)nnc1-c1ccccn1 (stereo unspecified) | – | 29.9µM | – | – | –
Cc1cc(=O)oc2cc(NC(=S)NCc3ccccn3)ccc12 | – | – | – | – | –
C(=N\Nc1nc(-c2ccccc2)cs1)/c1cccs1 | – | 30µM | – | – | –
CCOc1ccccc1NC(=O)c1cc(S(=O)(=O)N2CCOCC2)ccc1C | – | – | – | – | –
O=C(Nc1cccc(Cl)c1)c1ccc2nc(CCc3ccccc3)oc2c1 | – | · | · | · | ·
COc1ccc(-n2c(O)c(/C=N/NS(=O)(=O)c3cc(C)ccc3C)c3ccccc3c2=O)cc1OC | ? | – | – | – | 79.4µM
FC(F)(F)c1ccc(/C=N/n2c(COc3ccccc3)n[nH]c2=S)cc1 | – | 26.7µM | – | – | –
COc1cccc(Cn2cnc3c2c(=O)n(C)c(=O)n3C)c1 | – | · | · | · | ·
CCOc1ccccc1CNC(=O)c1oc2c(c1C)-c1[nH]ncc1CC2 | – | · | · | · | ·
O=C(O)CCN1C(=O)/C(=C/c2ccc(-c3nc4ccccc4s3)o2)SC1=S | 7.1µM | 9.5µM | – | – | ?
COC(=O)c1ccc(Oc2cc(C)nc(SC)n2)cc1 | – | 11.9µM | – | – | –
O=C(Nc1ccc(N2CCN(C(=O)c3ccco3)CC2)cc1)c1ccc(F)cc1 | – | – | – | – | –
CCOC(=O)c1sc(NC(=O)C2=COCCO2)c(C#N)c1C | – | 27µM | – | – | –
O=C(CSc1nnc(SCc2cccc3ccccc23)s1)Nc1ccc(C(=O)O)cc1 | – | 24µM | -93 | – | ?
Cn1c(SCCC#N)nnc1-c1ccc(F)cc1 | · | · | · | – | ·
COC(=O)/C=C/C(=O)Nc1ccc(O)c(Cl)c1 | – | – | -59 | – | –
CCOCCCNC(=O)c1ccc(CS(=O)(=O)Cc2cccc(C)c2)o1 | ? | – | · | – | –
C#CCOCCOCCOCCNc1nc(N2CCN(C(=O)CCCCCCCCCCNC(=O)[C@@H](CCSC)n3cc(CCO)nn3)CC2)nc(N2CCN(C(=O)CCCCCCCCCCNC(=O)[C@H]([C@@H](C)CC)n3cc(CCCCN=C(N)N)nn3)CC2)n1 | ? | – | -73 | – | ?
Cc1cc(/C=C2\C(=N)N3N=C(c4ccco4)SC3=NC2=O)c(C)n1Cc1ccccc1 | ? | 27µM | -62 | ? | ?

From PubChem BioAssay
